“And” between values parts separate entries of the source, which are not always exact repeats. Equal entries are not always repeated. Among all 370,000 compounds or so, about 3,300 (0.89%) were called active. The sample holds actives, similar compounds and a random draw of the others, so the mix is not that of the screen. Unmarked numbers belong to inactive results.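 How the source made its calls: active means activation above the mean of all tested compounds plus 3 SD, computed per campaign excluding outliers beyond control limits (cut at about 13% in these data); inactive means the rest.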

Drawing on PubChem BioAssay AID652039 (The Scripps Research Institute Molecular Screening Center, 2013), this text covers activation for 86 compounds.

In the assay the target is Kallikrein-7 (Homo sapiens) (UniProt P49862). Description: proKLK7 zymogen activators, primary screen, biochemical, fluorescence intensity (AID 652039). Conditions: purified proKLK7, EDANS-DABCYL substrate fluorescence; at 7 µM; stronger effect = higher value; 100% is mature enzyme control, 0% vehicle.
Chain of Kallikrein-7 (Homo sapiens) (P49862 whole entry, looked up): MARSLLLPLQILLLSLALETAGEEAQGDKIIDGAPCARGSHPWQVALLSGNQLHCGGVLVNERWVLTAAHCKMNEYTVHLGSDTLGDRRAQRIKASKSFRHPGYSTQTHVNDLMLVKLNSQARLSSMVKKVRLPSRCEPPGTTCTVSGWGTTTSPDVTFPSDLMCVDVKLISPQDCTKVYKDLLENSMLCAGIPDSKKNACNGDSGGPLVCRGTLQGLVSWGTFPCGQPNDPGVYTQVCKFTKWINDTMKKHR
With `COC(=O)[C@H](C(C)C)N(CCc1cn(Cc2ccccc2)nn1)S(=O)(=O)c1ccc(F)cc1Br`, the activation is 0.93%.

Regarding `CC(=O)c1cc(-c2ccc3ccccc3c2)c(=O)n2c1CCC2`, the activation is 0.82%.

Consider `CCCCCC(=O)Nc1ccc(-c2cn3cccnc3n2)cc1`, for which the activation is 52.5% (active).

In the case of `COc1ccc(CCC(=O)Nc2ccc(Cl)c(S(=O)(=O)N3CCOCC3)c2)cc1OC`, the activation is 0.18%.

For `NC(N)=Nc1nc2ccc(Br)cc2c(=O)[nH]1`, the activation is -0.15%.

For `Cc1ccc(-n2c(SCC(=O)Nc3ccc(S(=O)(=O)Nc4nccs4)cc3)nnc2-c2ccccn2)cc1`, the activation was 0.68%.

In the case of `O=C(NC1CCCCN(Cc2cccc(C(F)(F)F)c2)C1=O)c1ccccc1I` (stereo unspecified), the activation is 0.36%.

Regarding `COC(=O)[C@]12C[C@H](CC(=O)N3CCOCC3)C(=O)N(Cc3ccc(Cl)cc3Cl)C1=C[C@H](C(C)C)O[C@@H]2C1CC1`, the activation is 0.16%.

For `Cc1ccc(C)c(NC(=O)CCS(=O)(=O)c2ccccc2)c1`, the activation was -0.69%.

As to `CN(C)c1ccc(C2Nc3ccccc3C(=O)N2NS(=O)(=O)c2ccccc2)cc1` (stereo unspecified), the activation was 4.94%.

As for `CCOc1ccc(N2C(=O)CC(N(O)c3ccccc3)C2=O)cc1` (stereo unspecified), the activation was 95.9% (active).

In the case of `COc1cccc(NC(=O)CN(C)C(=O)Cc2ccc(Cl)cc2Cl)c1`, the activation was -0.14%.

In the case of `Cc1ccccc1Cn1nc(C)c(NC(=O)C(F)(F)F)c1C`, the activation was -0.19%.

Turning to `C/C(=C\c1ccccc1)C1NC(=O)c2c(sc3c2CCCC3)N1` (stereo unspecified), the activation was 12.6% (active).

Take `CC(=O)NN1C(=O)c2ccccc2NC1c1ccccc1` (stereo unspecified): the activation was 15.6% (active).

`O=C(/C=C/[C@H]1O[C@@H](n2cnc3c(NC(=O)c4ccccc4)ncnc32)[C@H](O)[C@@H]1O)NCc1ccccc1`: the activation is 0.53%.

`COc1cc(C(=O)OC2CCOC2=O)c([N+](=O)[O-])cc1OC` (stereo unspecified): the activation is -0.39%.

With `COc1ccc(C(=O)NCC2CCCN2S(=O)(=O)c2cccs2)cc1OC` (stereo unspecified), the activation is 0.25%.

Turning to `CC(C)CCNc1nc(N2CCCC2)c2c(c1C#N)CCN(C)C2`, the activation was -0.46%.

As for `CCOc1ccc(NC(=O)COc2ccc(S(=O)(=O)N3CCCC3)cc2)cc1`, the activation is 0.16%.

Consider `Cc1ccccc1N1CCN(C2CCCN(C(=O)c3cn4c(C)cccc4n3)C2)CC1` (stereo unspecified), for which the activation is 0.45%.

With `O=C(NCCCN1CCCC1=O)c1ccc(S(=O)(=O)Nc2ccccc2)cc1`, the activation was -0.77%.

For `CCCCNC(=O)C[C@H]1C(=O)N(Cc2ccc(OC)cc2)C2=CCCC[C@@]21C(=O)OCC`, the activation was -0.1%.

On to `Cc1ccc2cc(C#N)c(NCCNC(=S)NCCCN3CCOCC3)nc2c1`, for which the activation is 1.07%.

With `COCc1cc(C)nc(SCC(=O)Nc2cccc(C)c2)c1C#N`, the activation was 0.51%.

Turning to `C=C(C)C#CC(Cc1ccccc1)N(CC1CC1)/C(N)=N/C(=O)OCc1ccccc1` (stereo unspecified), the activation was -0.43%.

In the case of `COc1ccccc1C(=O)CSc1nnc(-c2ccccn2)n1-c1ccccc1`, the activation is 0.13%.

As to `N#Cc1ccc(OC[C@@H](O)CN2CCC(C(O)(c3ccccc3)c3ccccc3)CC2)c(F)c1`, the activation is 0.5%.

Consider `COc1ccc(C(=O)CSc2nnc(-c3cnccn3)n2-c2ccc(C)cc2)cc1`, for which the activation is 0.34%.

Turning to `COc1ccc(CCNC(=O)C(=O)Nc2ccc3nc4n(c(=O)c3c2)CCCCC4)cc1OC`, the activation was 0.82%.

`COc1cccc2sc3cc(NCC[C@@H]4CCCN4C)ccc3c(=O)c12`: the activation is 41.5% (active).

Regarding `COc1ccc(CN(CCN2CCOCC2)C(=O)c2ccc(C)cc2)cc1OC`, the activation was 0.42%.

As to `Nc1nc2ncccn2c1-c1ccccc1`, the activation is 5.34%.

Turning to `CC(CCN1CCC(C(O)(c2ccccc2)c2ccccc2)CC1)Oc1ccc(C(F)(F)F)cc1` (stereo unspecified), the activation is -0.17%.

Consider `Cc1ccccc1SCC(=O)OCC(=O)N1CC(=O)Nc2ccccc21`, for which the activation was 0.52%.

Regarding `O=C(CN1CCCc2ccccc21)NCc1ccc(F)cc1`, the activation was -0.07%.

With `C/C(N)=C(/C#N)C(=O)COC(=O)c1cc(-c2cccc(Br)c2)nc2ccccc12`, the activation is 0.31%.

For the compound `Cc1ccc(NS(=O)(=O)c2ccc3c(c2)NC(=O)CO3)cc1`, the activation is -0.54%.

`Cc1ccc(Cn2cc(CN3[C@@H](C)COc4cc(Br)ccc4S3(=O)=O)nn2)cc1`: the activation was 0.74%.

`COc1ccc(CCNC(=O)COC(=O)c2cc(=O)c3ccccc3o2)cc1`: the activation was 0.13%.

Turning to `O=S1(=O)c2ccc(Br)cc2OC[C@H](Cc2ccccc2)N1Cc1cn(Cc2ccccc2)nn1`, the activation was -0.03%.

As to `Cc1ccc(NC(=S)NNC(=O)CSc2nnc(SCc3ccccc3Cl)s2)cc1`, the activation was 0.76%.

As for `CCOC(=O)[C@]12CCCC=C1N(CCCOC)C(=O)[C@@H]2CC(=O)N1CCOCC1`, the activation is 0.35%.

Take `COc1cc(NC(=O)c2ccccc2NS(=O)(=O)c2ccc(Cl)s2)cc(OC)c1`: the activation is 0.45%.

`Cc1ccc(-n2c(=O)c(C#N)cc3c(=O)n4ccccc4nc32)cc1C`: the activation was 2.54%.

Regarding `O=C(CSc1nnc(-c2ccccn2)n1-c1ccc(Cl)cc1)Nc1ccccc1-c1ccccc1`, the activation was 0.1%.

Take `COc1c(N2CCN(C(=S)Nc3ccccc3F)C(C)C2)c(F)cc2c(=O)c(C(=O)O)cn(C3CC3)c12` (stereo unspecified): the activation was 17.9% (active).

As for `CCOCCCNC(=O)c1cn(CC(C)C)c(=O)c2c1c1ccccc1n2C`, the activation was -1.85%.

For `Cc1cc(C)c(C#N)c(SCC(=O)NN2CC(=O)N(c3ccccc3F)CC2=O)n1`, the activation was 68.7% (active).

For the compound `COc1ccc(-n2c(SCC(=O)Nc3ccc(C)c(Cl)c3)nc3ccccc3c2=O)cc1`, the activation was -0.5%.

For the compound `CC(C)=NN1C(=O)c2ccccc2NC1(C)C`, the activation is 13% (active).

As for `COC1=C[C@H](C(=O)NCCNC(C)=O)[C@H](C)[C@@H](c2ccccc2)CC1=O`, the activation is 0.74%.

On to `Cc1ccc(-c2c(N)nc3ncccn23)cc1`, for which the activation was 1.47%.

Regarding `CCC(=O)Nc1c(S(=O)(=O)c2ccccc2)c2nc3ccccc3nc2n1Cc1ccccc1`, the activation is -55%.

Consider `COc1ccc(S(=O)(=O)n2cnc3ccccc32)c(C)c1`, for which the activation is -0.43%.

Take `CC(C)(C)OC(=O)NCCc1ccccc1/C=C/S(=O)(=O)NCc1ccc(F)cc1`: the activation is -0.22%.

`CN(CC(=O)Nc1ccc(Cl)cc1)CC(=O)Nc1cccc2ccccc12`: the activation was 0.06%.

With `CCOc1ccc(N(CC(=O)Nc2c(C)n(C)n(-c3ccccc3)c2=O)S(=O)(=O)c2ccc(Cl)s2)cc1`, the activation is -0.38%.

Consider `COc1cccc(CNC(=O)C2CCCN(c3nc4ccccc4o3)C2)c1OC` (stereo unspecified), for which the activation was 0.61%.

On to `CC(=O)Nc1cc2ccc(OC(C)=O)cc2oc1=O`, for which the activation is 383% (active).

Consider `CCOC(=O)NN1C(=O)c2ccccc2NC1c1ccccc1O` (stereo unspecified), for which the activation is 8.02%.

As for `O=C(O)c1ccc2c3c(cccc13)C(=O)N(OS(=O)(=O)c1ccccc1)C2=O`, the activation was 105% (active).

As for `CCCCNC(=O)C[C@H]1C[C@@]2(C(=O)OC)C(=C[C@H](COCc3ccccc3)O[C@@H]2C)N(Cc2ccc(Cl)cc2Cl)C1=O`, the activation was -0.06%.

Regarding `COC(=O)C1CN(CCc2ccccc2)CCS(=O)(=O)N1Cc1cccc(Cl)c1` (stereo unspecified), the activation is -0.14%.

With `CCCc1nnc(NC(=O)CCC(=O)N2CCN(S(=O)(=O)c3ccc(OC)cc3)CC2)s1`, the activation is -0.03%.

Consider `CN(C)C(=O)c1cc(Br)ccc1Cl`, for which the activation is -0.57%.

Turning to `CN(C)C(=O)c1coc2nc3ccccc3nc12`, the activation is 39.4% (active).

As for `COc1ccc(C)cc1N(C)C(=O)c1coc(=O)c2ccccc12`, the activation was 0.1%.

As to `C=CCN(C)CC#Cc1ccccc1`, the activation was -0.36%.

In the case of `CCCCCN1CCCCC(NC(=O)C(C)CCC)C1=O` (stereo unspecified), the activation is 0.5%.

Regarding `O=C(CNS(=O)(=O)c1ccccc1F)N1CCN(c2ccccn2)CC1`, the activation was -0.03%.

`O=C(NCCN1CCOCC1)c1cc(-c2cccs2)nc2ccccc12`: the activation is 18.3% (active).

Consider `O=C(NNC(=O)c1cc(-c2ccccc2Cl)nc2ccccc12)c1csc(N2CCOCC2)n1`, for which the activation was -0.59%.

On to `CCCCN(C)CCCNC(=O)c1cc(-c2cccs2)nc2ccccc12`, for which the activation was 47.9% (active).

For the compound `O=C(NCCCN1CCOCC1)c1cnn2c(-c3ccccc3)cc(-c3ccccc3)nc12`, the activation is -3.01%.

Regarding `CCOc1ccccc1-c1cc(C(=O)N/N=C(\C)c2cccnc2)c2ccccc2n1`, the activation is -4.03%.

As for `CN(C)CCNC(=O)c1ccc(Cl)c2cc3ccccc3nc12`, the activation is 6.31%.

Regarding `CCOC(=O)C1CCCN(C(=O)c2cccc(S(=O)(=O)N3CCOCC3)c2)C1` (stereo unspecified), the activation is -0.32%.

With `CCC(c1ccc(NC(=O)OC(C)(C)C)cc1)c1cc(OC)cc(OC)c1` (stereo unspecified), the activation is 1.16%.

Turning to `Cc1cccn2c(=O)c3cc(C#N)c(=O)n(CCCN4CCOCC4)c3nc12`, the activation was 39.9% (active).

In the case of `O=c1oc2c(CN3CCCCC3)c(O)ccc2c2c1CCCCC2`, the activation is 68.2% (active).

With `COc1cccc(C(=O)OCc2cc(=O)oc3c(C)c(C)ccc23)c1OC`, the activation was 0.12%.

Regarding `c1cc(-c2ccc3[nH]ccc3c2)n2ccnc2c1`, the activation was 3.83%.

Take `CCOc1ccc(N2C(=O)CC(N(CCc3ccc(OC)c(OC)c3)C(=S)Nc3ccccc3)C2=O)cc1` (stereo unspecified): the activation is 0.29% and 0.35%.

Take `CSc1ccc(C=Nn2c(-c3ccc(F)cc3)n[nH]c2=S)cc1`: the activation is -0.19%.

In the case of `CC(c1c[nH]c2ccccc12)c1c(-c2ccccc2)n(C)c2ccccc12` (stereo unspecified), the activation is -7.26%.
